High-throughput results: PubChem, several laboratories
eLon inh: E. coli protease La inhibition. 0.42% of 360,000 active. AID 602123. purified E. coli Lon protease, fluorescence polarization. inhibition, % at 7.94 µM; in the data active = inhibition above about 13%, passing the limit was not always enough;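 note: 0% = enzyme with probe and DMSO and 100% = no enzyme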
MCL1-BIM inh: inhibitors of human MCL1 binding to BIM-BH3 peptide. 0.68% of 320,000 active. inhibition, % at 10.9 µM. GST-MCL1 / FITC-Bim-BH3 fluorescence polarization. Q07820. AID 2057;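 active = inhibition above the mean inhibition of all tested compounds plus 3 SD, set per campaign, cut at about 40% in these data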;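 note: 0% = DMSO wells and 100% = unlabeled Bim-BH3 peptide control; higher means more loss of mP so more displacement of Bim peptide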
BCLXL inh: inhibitors of human Bcl-xL | AID 2129 | 0.7% of 320,000 active | Q07817 | GST-Bcl-xL / FITC-Bim BH3 peptide fluorescence polarization | inhibition, % at 10.9 µM;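 active = inhibition above the mean of all tested compounds plus 3 SD, cutoff set per campaign, cut at about 30% in these data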;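 note: 0% = DMSO wells and 100% = unlabeled Bim-BH3 peptide competitor; inhibitors lower millipolarization by displacing the labeled peptide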
Target sequence (Q07817 whole entry, looked up): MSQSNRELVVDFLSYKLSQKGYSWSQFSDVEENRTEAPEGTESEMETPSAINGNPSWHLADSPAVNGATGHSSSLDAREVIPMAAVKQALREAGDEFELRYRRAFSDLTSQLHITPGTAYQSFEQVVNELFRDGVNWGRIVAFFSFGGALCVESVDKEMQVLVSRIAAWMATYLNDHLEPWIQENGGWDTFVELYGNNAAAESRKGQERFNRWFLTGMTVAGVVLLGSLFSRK
EBV gp42 inh: inhibitors of Epstein-Barr virus glycoprotein 42. Q1HVG2. inhibition, % (tested at 21.74 µM). 0.42% of 220,000 active. AID 1085. Fluorescence polarization binding assay, mP read-out; in the data active = inhibition above about 50%
Target sequence (Q1HVG2 whole entry, looked up): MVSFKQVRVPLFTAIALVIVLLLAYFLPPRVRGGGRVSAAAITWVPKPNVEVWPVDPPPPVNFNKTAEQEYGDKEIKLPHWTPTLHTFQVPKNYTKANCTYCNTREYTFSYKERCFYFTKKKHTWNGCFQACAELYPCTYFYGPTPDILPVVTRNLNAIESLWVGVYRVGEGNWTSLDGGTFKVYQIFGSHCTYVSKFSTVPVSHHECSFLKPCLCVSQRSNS
GLD-1 TGE inh: GLD-1-TGE RNA interaction inhibition (C. elegans); Q17339; purified GLD-1 + fluorescein TGE RNA, fluorescence polarization; inhibition, % at 5.96 µM; 0.44% of 320,000 active; AID 2280;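 active = percent inhibition above a per-plate cutoff, the plate mean of test compounds plus 3 SD, cut at about 30% in these data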;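 note: 0% = DMSO wells with GLD-1 and probe and 100% = wells lacking GLD-1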
MEX-5 binding: C. elegans MEX-5 TCR-2 RNA binding activity; MEX-5/FITC-TCR2 RNA binding, fluorescence polarization; hits give low values; 0.38% of 300,000 active; activity score (negative = inhibition of binding), % at 10 µM;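 active = inhibition past about -25% in most replicates, and total fluorescence under double the plate's negative control median, limit read from the data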;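 note: 0% = DMSO and -100% = 5 µM competing unlabeled TCR2 RNA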
E coli Lon conf: E. coli Lon inhibition confirmation; shares compounds with eLon inh; purified E. coli Lon, fluorescence polarization; inhibition, % at 7.94 µM; 31% of 1,400 active; AID 602230; in the data active = inhibition above about 16%;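 note: 0% = enzyme with probe and DMSO and 100% = no enzyme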
An asterisk follows results filed as active; i = inactive; ? = inconclusive; nt = no result shown; + = active, no number. Hits are enriched below; roughly 1.5% of the tested compounds scored in any of these assays.

SMILES	eLon inh	MCL1-BIM inh	BCLXL inh	EBV gp42 inh	GLD-1 TGE inh	MEX-5 binding	E coli Lon conf
O=C1c2cccc3c([N+](=O)[O-])ccc(c23)C(=O)N1c1ccccn1	27*	24	25	16	20	-8	20*
N#Cc1cccc(NC(=O)c2cc(C3CCCCN3C(=O)c3cccs3)on2)c1 (stereo unspecified)	15*	nt	nt	nt	nt	nt	-3
COC(=O)c1ccc(=O)n(Cc2ccc3c(c2)OCO3)c1	21*	-4	4	1	-4	-1	-7
O=[N+]([O-])/C=C\c1ccc(N2CCCC2)c(F)c1	-446	nt	nt	-80	nt	9	nt
CC(=O)CSc1nc2ccccc2o1	0	5	1	-16	8	2	nt
c1coc(-c2cnc3ccccc3n2)c1	35*	nt	nt	nt	nt	nt	6
CN(C)CCNc1oc(COc2cccc(Cl)c2)nc1C#N	20*	17	19	-11	10	2	-16
O=C(NCCc1ccco1)C(=O)NCC1OCCCN1S(=O)(=O)c1ccccc1 (stereo unspecified)	-4	-1	7	nt	-1	1	nt
O=C(Nc1ccc(Cl)c(Cl)c1)c1ccc(Cn2c(=O)[nH]c3ccsc3c2=O)cc1	27*	5	2	-12	0	-2	15
COc1ccc(C(=O)N=C2SC3CS(=O)(=O)CC3N2c2ccccc2)cc1OC (stereo unspecified)	19*	1	4	nt	6	-2	1
Cc1cccc(/C=N/NC(=O)C(C)Nc2cccc3ccccc23)n1 (stereo unspecified)	61*	32	2	-7	3	-4	105*
O=c1oc2ccccc2cc1-c1nc(-c2cccs2)cs1	39*	6	-4	113*	139*	?	45*
COC(=O)[C@@]12CCCCN1[C@H](c1ccc(-c3ccc(C(C)=O)cc3)cc1)[C@@H]1C(=O)N(C)C(=O)[C@@H]12	-2	13	5	nt	0	-4	nt
CCCc1cc(=O)oc2c(CN3CCCC3)c(O)c(Cl)cc12	22*	0	3	nt	2	-1	-13
C#CCNC(=O)C1=C[C@@H](c2coc3ccccc3c2=O)C[C@@H](OCCCCO)O1	19*	1	2	-15	2	1	29*
COc1cccc(/C=N/N2CCN(c3ccccc3OC)CC2)c1	6	1	1	10	6	-1	nt
O=C1C2C3C=CC(C4CC34)C2C(=O)N1/N=C/c1ccc(-c2ccc(Cl)cc2[N+](=O)[O-])o1 (stereo unspecified)	5	18	16	10	15	2	nt
O=S(=O)(Nc1cccc(S(=O)(=O)N2CCCC2)c1)c1ccc(Cl)cc1	101*	nt	nt	nt	3	nt	-4
CCN(CC)c1nc(C)c2c(c1C#N)CC(C)(C)OC2	0	4	8	-14	-2	1	nt
c1ccc(CCNc2ccc3c(c2)Cc2ccccc2-3)nc1	-11	nt	nt	nt	nt	nt	nt
C=C1CC[C@H](O)C/C1=C/C=C1\CCC[C@]2(C)[C@@H]([C@H](C)/C=C/[C@H](C)C(C)C)CC[C@@H]12	-4	17	12	nt	-1	nt	nt
COc1ccc(NC(=O)NS(=O)(=O)c2ccc(C)cc2)cn1	87*	nt	nt	nt	nt	-50*	28*
Nc1cc2c(cc1N)-c1ccccc1C2	-3	nt	nt	nt	nt	nt	nt
COc1ccc(N2CCN(C(=O)c3cc(=O)c4cc(C)c(C)cc4o3)CC2)cc1	8	-1	2	nt	5	0	nt
O=C(O)c1ccc(-n2c(/C=C/c3cccc([N+](=O)[O-])c3)nc3ccccc3c2=O)cc1	2	2	0	nt	-10	0	nt
Cc1ccc(-c2nc(N=Nc3ccc(O)cc3)n[nH]2)cc1	-21	0	3	-14	-5	-5	nt
CCN(CC)c1ccc(C=Nc2cccnc2Cl)c(O)c1	16*	51*	44*	nt	28	-4	-1
CC(C)(C)OC(=O)C[C@@H]1C/C=C\C[C@H](CC(=O)NCCO)C(=O)N2CCC[C@H]2COC1=O	111*	nt	nt	nt	10	nt	-7
CC(=O)Nc1ccc(NC(=O)[C@H](C)NC(=O)c2ccco2)cc1	53*	-1	1	nt	4	3	-8
O=C(CC1Nc2ccccc2NC1=O)Nc1cc(Cl)cc(Cl)c1 (stereo unspecified)	-8	1	-4	21	1	?	nt
